Pemphigus Ab inh – blocks pemphigus antibody binding to human desmoglein-3; binding (percent of control), % at 10 µM; P32926; actives 0.48% (n = 310,000); DSG3-coupled beads, scFv-anti-DSG3-GFP binding, flow cytometry; active compounds read low;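 active means binding more than 3 SD below its plate's average and above zero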;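 further: hits lower antibody fragment binding to DSG3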
bovine MsrA act – activates bovine MsrA enzyme | actives 0.3% (n = 360,000) | purified bovine MsrA, absorbance read-out | activation, % at 10.6 µM; in the data active means activation above about 7.5%
DAGLB inhibitor – blocks human DAGLB lipase activity | Q8NCG7 | HEK293T DAGLB membrane lysate, EnzChek fluorogenic substrate | inhibition, % at 5.17 µM | actives 0.059% (n = 340,000) | AID 504411; in the data active means inhibition above about 34%
Target sequence (Q8NCG7 whole entry, looked up): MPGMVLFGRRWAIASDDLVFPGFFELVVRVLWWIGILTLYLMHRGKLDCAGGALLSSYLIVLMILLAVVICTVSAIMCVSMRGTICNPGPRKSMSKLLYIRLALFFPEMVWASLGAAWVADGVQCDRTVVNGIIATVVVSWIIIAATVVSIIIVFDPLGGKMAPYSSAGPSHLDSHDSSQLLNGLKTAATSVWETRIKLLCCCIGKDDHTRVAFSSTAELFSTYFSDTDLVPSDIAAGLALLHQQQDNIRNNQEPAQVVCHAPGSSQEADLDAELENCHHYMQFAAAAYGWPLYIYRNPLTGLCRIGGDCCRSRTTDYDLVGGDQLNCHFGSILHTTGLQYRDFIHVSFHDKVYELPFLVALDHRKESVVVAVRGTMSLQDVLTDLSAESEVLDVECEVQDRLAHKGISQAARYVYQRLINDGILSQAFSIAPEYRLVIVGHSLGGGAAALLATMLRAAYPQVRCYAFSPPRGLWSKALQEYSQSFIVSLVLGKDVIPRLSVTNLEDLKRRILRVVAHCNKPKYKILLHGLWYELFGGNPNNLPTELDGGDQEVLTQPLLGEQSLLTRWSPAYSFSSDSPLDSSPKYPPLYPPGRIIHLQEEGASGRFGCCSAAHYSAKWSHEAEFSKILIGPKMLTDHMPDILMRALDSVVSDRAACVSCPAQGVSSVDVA
MsrA inh – bovine MsrA inhibition; AID 651718; actives 0.75% (n = 360,000); purified bovine MsrA, absorbance read-out; inhibition, % at 15.5 µM; in the data active means inhibition above about 4.5%
NadD block – NadD (S. aureus) enzyme inhibition. inhibition, % at 20 µM. purified NadD enzyme, colorimetric absorbance read-out. actives 0.78% (n = 360,000). AID 602399; in the data active means inhibition above about 26%
rCAG RNA binder – molecules binding r(CAG) RNA repeats; r(CAG) RNA repeat, TO-PRO-1 dye displacement fluorescence; actives 1.3% (n = 370,000); inhibition, % at 3 µM;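 active means inhibition above the plate cutoff, the mean of all test compounds on that plate plus 3 SD, cut at about 35% in these data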;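 further: higher means more dye released from RNA so lower well fluorescence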
DAGLB inh conf – DAGLB (human) inhibition, confirmation screen | actives 73% (n = 190) | shares compounds with DAGLB inhibitor | HEK293T DAGLB membrane lysate, EnzChek fluorogenic substrate | inhibition, % at 5.17 µM;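 active means mean inhibition over triplicate wells above a set limit taken from the primary lipase screen, cut at about 34% in these data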
Of the large screens only hits and unclear results are named; the others gave an inactive call (follow-up assays come after a bar, where shown); ! = not confirmed by another sample. Sampled rows, rich in hits. Any-hit rate of the full collection: about 3.2%.

CCOc1ccccc1N1CCN(C2=C(NS(=O)(=O)c3cccs3)C(=O)c3ccccc3C2=O)CC1	DAGLB inhibitor 44 | DAGLB inh conf 39
Cc1cccc(C)c1-n1nnnc1C1(C)CN(S(C)(=O)=O)CC(=O)N1Cc1ccc(F)cc1 (stereo not drawn)	none (no result: Pemphigus Ab inh, bovine MsrA act, DAGLB inhibitor, MsrA inh, NadD block)
Nc1c(S(=O)(=O)O)cc(NC(=O)c2ccccc2)c2c1C(=O)c1ccccc1C2=O	DAGLB inhibitor 61 (no result: MsrA inh, rCAG RNA binder) | DAGLB inh conf 72
O=C(NN1C(=O)/C(=C/c2ccc(O)c(O)c2)SC1=S)c1ccccc1	DAGLB inhibitor 39 | DAGLB inh conf inactive
C#CCOCCOCCOCCNc1nc(N2CCN(C(=O)CCCCCCCCCCNC(=O)[C@H](CO)n3cc(CCCSC)nn3)CC2)nc(N2CCN(C(=O)CCCCCCCCCCNC(=O)[C@H](CCCCN)n3cc(CCO)nn3)CC2)n1	none
CC(C)c1ccc(/C=N/NC(=O)c2cccc(S(=O)(=O)N3CCOCC3)c2)cc1	none
O=C(Nc1nc(-c2ccc(F)c(F)c2)cs1)C1=COCCO1	none
C[C@]12CC[C@@H]3c4ccc(O)cc4CC[C@H]3[C@@H]1C[C@@H](O)[C@@H]2O	none
COC(=O)[C@@]12C[C@@H](CC(=O)N3CCCC3)C(=O)N(Cc3ccc4c(c3)OCO4)C1=CCC(C)(C)C2	none (no result: Pemphigus Ab inh, bovine MsrA act, DAGLB inhibitor, NadD block)
N=C1C(c2nc3ccccc3s2)=C(O)CN1NC(=O)c1ccccc1[N+](=O)[O-]	DAGLB inhibitor 37 | DAGLB inh conf 53
CCCc1cc2c(cc1N(C)S(=O)(=O)c1ccccc1)OCO2	none (no result: Pemphigus Ab inh)
CCCC(=O)OC12CCCN(C1)/C(=C/c1cccc(Cl)c1)C2 (stereo not drawn)	none (no result: Pemphigus Ab inh, bovine MsrA act, DAGLB inhibitor, MsrA inh, NadD block)
O=C1/C(=C/c2ccc(O)c(O)c2)SC(=S)N1Nc1ccccc1	DAGLB inhibitor 40 (no result: MsrA inh, rCAG RNA binder) | DAGLB inh conf inactive
C=CCN1C(=O)[C@H](CC(=O)NCCCC)[C@@]2(C(=O)OCC)CCCC=C12	none (no result: Pemphigus Ab inh, bovine MsrA act, DAGLB inhibitor, MsrA inh, NadD block)
COC(=O)[C@H](C(C)C)N1CCc2nnn(CC3CCCCC3)c2-c2ccccc2S1(=O)=O	none (no result: Pemphigus Ab inh, bovine MsrA act, DAGLB inhibitor, MsrA inh, NadD block)
COC(=O)c1ccccc1NC1=C/C(=N\S(=O)(=O)c2cccs2)c2ccccc2C1=O	DAGLB inhibitor 42! | DAGLB inh conf 55
COc1cccc(-c2cnc3c(NC(C)=O)cc(-c4cccc(C(=O)NCCN(C)C)c4)cn23)c1	none (no result: Pemphigus Ab inh, DAGLB inhibitor)
CNc1ccc(N=Nc2cccc3ncccc23)cc1	DAGLB inhibitor 34 | DAGLB inh conf 56
NC(=O)CC(NC(=O)c1ccc(Br)cc1)c1ccc(NCCc2ccc(F)cc2)c([N+](=O)[O-])c1 (stereo not drawn)	DAGLB inhibitor 39 | DAGLB inh conf 76
CN(C)S(=O)(=O)c1ccc(Cl)c(NC(=O)COC(=O)CNC(=O)c2ccco2)c1	none
Cc1cc(/C=C\c2ccc3cc(N(C)C)ccc3[n+]2C)c(C)n1-c1ccccc1	DAGLB inhibitor 39, NadD block 74 (no result: MsrA inh, rCAG RNA binder) | DAGLB inh conf 35
Cc1cc(N=Nc2ccccc2C(=O)O)c(C)c(C)c1O	DAGLB inhibitor 35, rCAG RNA binder 50 | DAGLB inh conf 48
CC(C)NC(=O)N[C@@H]1C[C@@H]2O[C@@H](CO)CC[C@@H]2O[C@@H]1CCc1ccc(-c2ccccc2F)cc1	none (no result: Pemphigus Ab inh, bovine MsrA act, DAGLB inhibitor, MsrA inh, NadD block)
COC(=O)[C@]12C[C@H](CC(=O)NCc3ccc(C)o3)C(=O)N(Cc3ccco3)C1=C[C@H](COCc1ccccc1)O[C@@H]2C	none (no result: Pemphigus Ab inh, bovine MsrA act, DAGLB inhibitor, MsrA inh, NadD block)
C[C@H]1[C@@H](C(=O)N2CCCC2)CC(=O)/C(=N/OCc2ccccc2)C[C@@H]1c1ccccc1	none (no result: Pemphigus Ab inh, bovine MsrA act, DAGLB inhibitor, MsrA inh, NadD block)
CCCCCN1CCCCC(NC(=O)c2ccc(C)cc2)C1=O (stereo not drawn)	none (no result: Pemphigus Ab inh, bovine MsrA act, DAGLB inhibitor, MsrA inh, NadD block)
COc1cc([C@H]2c3[nH]c4ccccc4c3C[C@H]3C(=O)N4[C@@H](c5cc(OC)c(OC)c(OC)c5)c5[nH]c6ccccc6c5C[C@H]4C(=O)N23)cc(OC)c1OC	DAGLB inhibitor 35 (no result: MsrA inh, rCAG RNA binder) | DAGLB inh conf 43
N#C/C(=C\c1ccc(O)c(O)c1)C(=O)NCCCc1ccccc1	DAGLB inhibitor 40 | DAGLB inh conf inactive
O=[N+]([O-])c1ccc(N2CCN(c3ccccc3)CC2)cc1	DAGLB inhibitor 34 | DAGLB inh conf 82
CC(C1SC(=S)NC1=O)C1SC(=S)NC1=O (stereo not drawn)	DAGLB inhibitor 44 | DAGLB inh conf 37
O=C1C(=C(c2ccccc2)c2ccccc2)Nc2ccccc21	DAGLB inhibitor 40 | DAGLB inh conf 38
CCCC(=O)NC(c1cccs1)c1cc([N+](=O)[O-])c2cccnc2c1O (stereo not drawn)	DAGLB inhibitor 35 | DAGLB inh conf inactive
[S-]c1nnc(-c2ccc(Br)cc2)n1-c1ccccc1.[Zn+2]	none
O=C1CCC(/C=C/c2ccccc2)=NN1	none
CC(=O)c1ccc(N2CCN(c3ccc(C(F)(F)F)cn3)CC2)cc1	DAGLB inhibitor 50 | DAGLB inh conf 70
CN(C)c1ccc(N=Nc2nc3ccccc3n2C)cc1	DAGLB inhibitor 36 | DAGLB inh conf 59
Cc1nn(-c2ccccc2)c(N)c1N=Nc1ccc2ccccc2c1	none
O=c1oc2ccc3ccccc3c2cc1-c1nc2ccccc2o1	none
COC(=O)C1=C(C(=O)OC)SC(=C2C(=S)C(C)(C)N(C(=O)C3CC3)c3ccccc32)S1	DAGLB inhibitor 41 | DAGLB inh conf 47
CN(CC(=O)Nc1ccc(F)cc1)C(=O)c1ccc(-c2ccc(F)cc2)o1	none
c1ccc(-[n+]2nc(Nc3cccc4ccccc34)sc2-c2c3ccccc3cc3ccccc23)cc1	DAGLB inhibitor 43, NadD block 42 (no result: MsrA inh, rCAG RNA binder) | DAGLB inh conf 41
O=c1cc2oc3cc(O)c(O)cc3c(-c3ccccc3[N+](=O)[O-])c-2cc1O	DAGLB inhibitor 43 | DAGLB inh conf inactive
O=c1c(-c2n[nH]c(=S)o2)cccn1Cc1ccccc1	MsrA inh 4.6
CC1=NN(c2ccc(Cl)cc2)C(=O)/C1=C\c1cccn1-c1ccc(S(N)(=O)=O)cc1	DAGLB inhibitor 36 | DAGLB inh conf inactive
C/C(=N\Nc1cc(C)nc(-c2ccccc2O)n1)c1ccccc1	none
N#C/C(=N\Nc1ccc([N+](=O)[O-])cc1)C(N)=S	DAGLB inhibitor 38 | DAGLB inh conf inactive
CC(=O)Nc1ccc(S(=O)(=O)NCc2ccc3[nH]c(C)cc3c2)cc1	none
O=C(COc1cccc(Cl)c1)N/N=C\c1cc2ccccc2nc1Cl	none
CC(CCC(C)C(C)(C)C)[C@@H]1CC[C@H]2C3C[C@H](OS(O)(=S)=S)[C@H]4C[C@H](OS(O)(=S)=S)[C@@H](OS(O)(=S)=S)C[C@]4(C)[C@H]3CC[C@]12C (stereo partly drawn) (tested in a mixture with another compound)	DAGLB inhibitor 35, NadD block 53 (no result: MsrA inh, rCAG RNA binder) | DAGLB inh conf 34
CCOC(=O)c1csc(NC(=O)CCS(=O)(=O)c2ccc(Cl)cc2)n1	none
COCc1cccc(-c2csc(C(C)(O)c3cccc(OC)c3)n2)c1 (stereo not drawn)	none (no result: Pemphigus Ab inh, DAGLB inhibitor)

Screening results deposited in PubChem by several laboratories.
